What all share (format): functional
The target of experiment [1] is Solute carrier family 2, facilitated glucose transporter member 1 (Homo sapiens) (UniProt P11166). Description: ST_JUDE_LEISH: Cytotoxicity at 2uM final concentration against transgenic Leishmania Mexicana promastigotes LmGLUT1 that are glucose transport deficient and complemented with the human glucose transporter GLUT1. Activity is measured by DNA content using SYBR green in vitro.

For experiment [2], the target named is Hexose transporter 1 (Plasmodium falciparum) (UniProt O97467). Put plainly: ST_JUDE_LEISH: Cytotoxicity at 2uM final concentration against transgenic Leishmania Mexicana promastigotes LmPfHT that are glucose transport deficient and complemented with the Plasmodium falciparum hexose transporter. Activity is measured by DNA content using SYBR green in vitro.

Experiment [3] addresses Glucose transporter (Leishmania mexicana) (UniProt O61059). Description: ST_JUDE_LEISH: Cytotoxicity at 2uM final concentration against transgenic Leishmania Mexicana promastigotes LmGT2 that are glucose transport deficient and complemented with the L. Mexicana glucose transporter 2. Activity is measured by DNA content using SYBR green in vitro.

What is called inhibition is the change of the read-out against control, counted positive when it falls.

Sequence of Solute carrier family 2, facilitated glucose transporter member 1 (Homo sapiens) (P11166 whole entry): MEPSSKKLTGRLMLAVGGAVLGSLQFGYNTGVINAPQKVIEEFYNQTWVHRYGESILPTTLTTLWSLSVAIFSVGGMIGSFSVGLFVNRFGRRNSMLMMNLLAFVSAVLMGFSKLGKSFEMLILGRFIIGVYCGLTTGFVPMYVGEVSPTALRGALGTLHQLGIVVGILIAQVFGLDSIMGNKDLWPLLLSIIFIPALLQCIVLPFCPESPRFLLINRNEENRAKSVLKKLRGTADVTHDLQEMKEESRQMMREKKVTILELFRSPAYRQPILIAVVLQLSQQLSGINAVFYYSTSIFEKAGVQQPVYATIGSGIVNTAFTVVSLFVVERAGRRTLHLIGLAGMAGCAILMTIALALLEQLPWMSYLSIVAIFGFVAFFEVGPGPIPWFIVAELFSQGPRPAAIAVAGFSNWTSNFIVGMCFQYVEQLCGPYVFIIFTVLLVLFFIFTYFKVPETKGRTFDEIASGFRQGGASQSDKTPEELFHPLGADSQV

On to `COc1cccc(Cn2ccc3c4c(N)nc(N)nc4ccc32)c1`, for which the inhibition in experiment [1] was determined as 94.3%; in experiment [2] it was 96%; in experiment [3], 85.1%.

For the molecule `Fc1ccc(C2N=C(SCCSC3=NC(c4ccc(F)cc4)C(c4ccc(F)cc4)N3)NC2c2ccc(F)cc2)cc1` (centres undefined), the results for the inhibition in experiment [1], in experiment [2] and in experiment [3] were 1.34%, 3.1% and 3.33%, respectively.

Turning to `CCCCN1CCN(CCCCNc2c3ccccc3nc3ccccc23)CC1`, the inhibition in experiment [1] amounted to 36.8%; in experiment [2] it was 43.1%; in experiment [3], 22%.

With `O=C(Nc1ccc(-c2csc(-c3nc4ccccc4[nH]3)c2)cc1)Nc1ccc(F)c(F)c1F`, the inhibition in experiment [1] was 0.67%; in experiment [2], 2.98%; in experiment [3] it was 2.02%.

In the case of `CC(C)(C)c1cc(NC2CC2)nc(-c2ccccn2)n1`, the results for the inhibition in experiment [1], in experiment [2] and in experiment [3] were 1.4%, 3.18% and 4.03%, respectively.

Consider `Cc1sc(N2CCCCC2)nc1C(=O)Nc1ccc(F)cc1C(F)(F)F`, for which the values for the inhibition in experiment [1], in experiment [2] and in experiment [3] were 3.13%, -1.54% and 0.73%, respectively.

`Cc1cccc(CNc2nc(C)cc(NCCC(=O)Nc3ccccc3)n2)c1`: the inhibition worked out at 10.3% in experiment [1], 11.3% in experiment [2] and 5.57% in experiment [3].

As to `Cc1cc(N[C@@H](Cc2ccccc2)C(=O)NC2CCCC2)nc(NCc2ccccc2C)n1`, the inhibition worked out at 6.22% in experiment [1], 6.32% in experiment [2] and 4.04% in experiment [3].

As for `COc1ccc(CN(C)CCCOc2ccc(NC(=O)c3cccc4c(=O)c5cccc(C)c5[nH]c34)cc2)cc1OC`, the results for the inhibition in experiment [1], in experiment [2] and in experiment [3] were 4.56%, 4.25% and 3.39%, respectively.

In the case of `CCn1c(C(C)C)cc2c3c(N)nc(N)nc3ccc21`, the inhibition in experiment [1] was 50.6%; in experiment [2], 61.1%; in experiment [3], 42%.

As to `CS(=O)(=O)N1CC2(CCN(CCC(NC(=S)Nc3ccccc3)c3ccc(Cl)c(Cl)c3)CC2)c2ccccc21` (centres undefined), the inhibition in experiment [1] is 3.72%; in experiment [2] it was 1.67%; in experiment [3] it was -0.39%.

As for `CCN(C(=O)NC)C1c2cc(C#N)ccc2OC(C)(C)C1O` (centres undefined), the inhibition in experiment [1] worked out at 2.85%; in experiment [2], 1.33%; in experiment [3], 1.87%.

In the case of `CC(C)N1CCN(C(CN2CCN(CCCOc3cccc(F)c3)CC2)c2ccc(F)cc2)CC1` (centres undefined), the figures for the inhibition in experiment [1], in experiment [2] and in experiment [3] were -2.25%, -0.57% and -1.78%, respectively.

These data come from ChEMBL document CHEMBL3433997, “St. Jude Leishmania screening dataset” (2016).
